CYP2C19 act: increases human CYP2C19 enzyme activity. recombinant CYP2C19, luciferin-H EGE luminescence; hits give high values; 0 = fully inhibited enzyme, 1 = untreated enzyme. activation factor at 5 µM. 96,000 tested, under 10 active. AID 1025;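 active = activation factor of at least 2 at 5 µM in the primary screen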;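 also: 0 = wells with 2.5 mM tranylcypromine and 1 = vehicle-only wells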
CYP2C19 inh: blocks human cytochrome P450 2C19 | CYP2C19 Supersomes, luciferin-H EGE luminescence, 30 min | 96,000 compounds, 21% hits | AID 778 | inhibition, % at 5 µM;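 active = CYP2C19 inhibition above a set limit at 5 µM in the primary screen, cut at about 50% in these data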;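 also: plate controls were negative control wells for no effect and 2.5 mM tranylcypromine positive control for full effect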
CYP2C9 activ: increases human cytochrome P450 2C9 activity; 96,000 compounds, 1.4% hits; recombinant CYP2C9, luciferin-H conversion, luminescence; hits give high values; factor 1 = untreated enzyme, 0 = blocked; activation factor at 5 µM; AID 1024;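 active = activation factor of 2 or more for CYP2C9 at a 5 µM dose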;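 also: 0 = sulfaphenazole-blocked wells and 1 = vehicle-only wells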
Target sequence (P11712 whole entry, looked up): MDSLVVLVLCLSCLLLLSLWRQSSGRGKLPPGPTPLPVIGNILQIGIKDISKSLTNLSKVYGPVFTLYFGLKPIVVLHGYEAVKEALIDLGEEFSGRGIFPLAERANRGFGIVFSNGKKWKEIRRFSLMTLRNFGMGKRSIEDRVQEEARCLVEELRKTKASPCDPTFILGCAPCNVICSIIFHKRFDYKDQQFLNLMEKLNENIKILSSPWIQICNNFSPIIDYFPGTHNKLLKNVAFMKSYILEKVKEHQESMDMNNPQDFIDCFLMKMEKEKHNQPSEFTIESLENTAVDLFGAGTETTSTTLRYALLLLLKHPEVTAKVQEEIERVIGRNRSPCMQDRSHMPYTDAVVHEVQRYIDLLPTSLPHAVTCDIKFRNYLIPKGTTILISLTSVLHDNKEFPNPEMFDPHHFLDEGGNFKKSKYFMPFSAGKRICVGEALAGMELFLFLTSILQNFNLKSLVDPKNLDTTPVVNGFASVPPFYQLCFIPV
CYP2C9 inhib: human CYP2C9 inhibition | CYP2C9 Supersomes, luciferin-H conversion, luminescence | 96,000 compounds, 20% hits | P11712 | inhibition, % at 5 µM;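 active = blocking of liver enzyme CYP2C9 beyond about 50% at 5 µM, limit read from the data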
Cav32 inh: blocks human Cav3.2 T-type calcium channel. Cav3.2-expressing cells, Fluo-4 calcium fluorescence FDSS; hits give low values. B-score at 10 µM. AID 449739. 100,000 compounds, 4% hits. O95180;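 active = single-dose well whose peak fluorescence ratio is a statistical outlier from its plate by either plate-standardised score or position-corrected B-score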
An asterisk follows results filed as active; · = not tested or not shown. The list is not random: actives were taken first. Their share in the collection is about 27%.

SMILES	CYP2C19 act	CYP2C19 inh	CYP2C9 activ	CYP2C9 inhib	Cav32 inh
CC(C)(C)OC(=O)NNC(=S)NCc1ccc(Cl)cc1	0.4	57*	0.4	55*	-0.49
CC(=O)N1CCc2cc(S(=O)(=O)NC(C(=O)Nc3ccc4c(c3)OCCO4)C(C)C)ccc21 (configuration not stated)	0.6	39	0.5	52*	-0.64
CCc1ccc2c(c1)C(c1cccs1)=NNC(c1cccnc1)=N2	0.7	33	0.6	40	0.11
O=C(NNC(=O)c1sccc1-n1cccc1)c1cccc(Cl)c1	0.9	14	0.9	11	-0.068
O=C(NCc1cccnc1)c1cc(-c2ccccc2)on1	1	1	0.8	25	0.28
Cc1cc(C)c2c(N)c(C(=O)N3CCN(c4ncccn4)CC3)sc2n1	0.5	50*	0.6	42	0.2
O=C(CCl)Nc1ccccc1Sc1ccccc1	0.4	64*	0.9	13	-0.3
Cc1cc(C)cc(NC(=O)CSc2nnc(-c3ccccc3)n2N)c1	0.9	7	1	-3	0.31
COc1cccc(/C=N/NC(=O)c2ccc(-c3ccccc3)cc2)c1O	1	-4	1	4	0.36
O=C(CN1CCN(c2ccccn2)CC1)Nc1cc(C(F)(F)F)ccc1Cl	0.7	26	0.3	74*	0.15
CN(C)S(=O)(=O)N(CC(=O)Nc1ccccc1)c1ccccc1	·	·	·	·	-0.28
COc1ccc(C2/C=C\CN(S(=O)(=O)c3cccc4cccnc34)CC(=O)N2Cc2ccc(F)cc2)cc1 (configuration not stated)	·	·	·	·	-1.4
COc1ccc(C(c2nnnn2C(C)(C)C)N2CCN(C)CC2)cc1OC (configuration not stated)	1	-4	1.1	-6	·
CCn1nccc1C(=O)Nc1cc(Cl)ccc1Cl	1	3	1.1	-10	-1.9
O=C(Nc1nnc(-c2ccccc2)o1)c1nc2ccccc2s1	·	·	·	·	-0.27
COc1ccccc1NC(=S)NCCc1ccc(Cl)cc1	0.3	71*	0.8	19	-3.3
COc1cc(OC)c(NC(=S)Nc2cccc(C(C)=O)c2)cc1Cl	0.5	54*	0.7	34	-0.24
CCCCOC(=O)c1ccc(NC(C)=O)cc1	0.8	18	0.8	25	0.02
O=c1c2ccccc2c(/C=N/n2cnnc2)c(O)n1-c1ccccc1F	1	-3	0.4	58*	-0.88
COc1ccc(OC)c2[nH]c(=O)c(CCNC(=O)c3ccc(Br)o3)cc12	0.2	77*	1.6	-58	-0.19
CCOC(=O)Cc1nnc(NC(=O)C(CC)Sc2nnc3c4ccccc4n(C)c3n2)s1 (configuration not stated)	0.5	48	0.1	94*	0.05
Cn1cc(C(c2ccccn2)c2cn(C)c3ccccc23)c2ccccc21	0.6	44	0	96*	-6.6*
COC(=O)CNC(=O)Cc1c(F)cccc1Cl	1.1	-11	1.1	-7	-0.27
O=S(=O)(NC(=NC1CCCC1)C(F)(F)F)c1ccccc1	0.3	66*	1.4	-41	0.34
COc1nc(N)c(S(=O)(=O)c2ccc(C)cc2)cc1C#N	0.5	53*	0.5	53*	-0.16
SMILES	CYP2C19 act	CYP2C19 inh	CYP2C9 activ	CYP2C9 inhib	Cav32 inh
O=C(NCc1ccc(F)cc1)C1CCN(S(=O)(=O)N2CCC3(CC2)OCCO3)CC1	1	2	0.8	25	·
COC(=O)[C@H]1C[C@@H]1[C@H](NC(=O)c1cc(C)on1)c1ccccc1	·	·	·	·	0.72
Cc1cccc(Cn2c(C(C)O)nc3ccccc32)c1 (configuration not stated)	0.7	31	1	-1	0.13
COCc1[nH]nc2c1C(c1ccc(OC)cc1)C(C#N)=C(N)O2 (configuration not stated)	0.7	31	0.6	37	0.56
O=S(=O)(Nc1ccc2c3c(cccc13)CC2)c1ccc(F)cc1	0.3	70*	1.1	-10	·
COc1ccc(N(C)S(=O)(=O)c2cccc(C(=O)NCC3CCCO3)c2)cc1 (configuration not stated)	0.6	41	0.4	63*	0.94
CCCC12CN3CC(C)(CN(C1)C3c1ccc3c(c1)OCO3)C2=O (configuration not stated)	0.3	73*	1.3	-25	-0.35
Cc1ccccc1NC(=O)/C(=C/c1ccccc1)c1ccccc1	0.7	27	0.7	26	-4.8*
CC(C)C(=O)Nc1cccc(C(=O)Nc2ccccc2C(=O)O)c1	1	-5	0.2	83*	0.16
O=C(NCCCN1CCCC1=O)c1cccnc1	0.9	6	1.1	-14	0.17
CCOC(=O)C1=C(CSc2nc3ccccc3s2)NC(=O)NC1c1cccc([N+](=O)[O-])c1 (configuration not stated)	0.7	34	0.8	22	0.32
Cc1ccc(S(=O)(=O)CCC(=O)N2CCc3ccccc32)cc1	1	1	2.2*	-116	·
N#Cc1c(-c2ccccc2)cc(C2CC2)nc1SCC(=O)c1cccs1	0.9	14	0.6	43	·
CCCCNC(=O)c1onc(CSc2cccc(Cl)c2)c1C(=O)O	0.7	28	0.2	84*	-1.3
CCOc1ccccc1-c1nc(-c2ccc(NC(=O)Cc3ccccc3OC)cc2)no1	0.5	52*	2*	-104	-3.8
O=C(Nc1scc(-c2ccccc2)c1C(=O)O)c1ccco1	0.9	12	0.9	12	0.83
O=C1CC(c2ccc(F)cc2)Cc2nc(N3CCOCC3)ncc21 (configuration not stated)	0.2	77*	0.8	25	-0.024
CC(NC(=O)c1nn(C)c(=O)c2ccccc12)c1ccc(F)cc1 (configuration not stated)	0.6	43	0.4	64*	0.36
COc1ccc(CN(CCCN2CCOCC2)S(=O)(=O)N(C)C)cc1OC	0.9	9	1	3	0.31
CCC(C)NCCOCCOc1ccccc1-c1ccccc1 (configuration not stated)	0.6	35	1.1	-9	0.0045
O=C1CCCCCC1C1(O)C(=O)Nc2ccc(Br)cc21 (configuration not stated)	0.5	52*	1.1	-9	0.36
NC(=O)C1=C[C@H](c2ccc(C(F)(F)F)cc2)C[C@H](OCCCCO)O1	·	·	·	·	0.92
COC(=O)c1nn(-c2ccccc2)c(Sc2ccc(C)cc2)c1/C=N/O	1	0	0.9	10	0.14
CC(=O)Nc1cc(C(C)(C)C)c(O)c(C(C)(C)C)c1	0.8	22	0.1	88*	0.2
O=C(COC(=O)C1CC(=O)N(Cc2ccco2)C1)c1ccc(OC(=O)c2ccco2)cc1 (configuration not stated)	·	·	·	·	-0.096
Cc1ccc(-n2cc(C(=O)c3ccccc3O)cn2)cc1	0.4	61*	1.1	-5	·
